The list is not random: actives were taken first. Their share in the collection is about 3.4%.
14-3-3 Bad inh: disrupts binding of bovine 14-3-3 zeta to phospho-Bad peptide | TR-FRET 14-3-3zeta/Dy647-pBad peptide displacement, 1 h | AID 781 | inhibition, % at 21.7 µM | actives 0.71% (n = 220,000) | P63103;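 active means inhibition above about 70%, limit read from the data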;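 further: 0% = full 14-3-3 plus peptide FRET controls and 100% = background without 14-3-3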
p47phox inh: p47phox (human) inhibition; actives 0.53% (n = 220,000); inhibition, % at 24.7 µM; AID 1274; p47phox/p22phox peptide binding, fluorescence polarization, 2 h;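 active means inhibition above about 30%, limit read from the data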;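 further: 0% = p47phox with labelled peptide and 100% = labelled peptide alone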
Mcl1 Noxa PPI: disrupts binding of human Mcl-1 to Noxa peptide; Q07820; TR-FRET Mcl-1/Noxa peptide binding, 2 h; inhibition, % at 21.7 µM; actives 1.5% (n = 220,000); AID 1022;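 active means compounds that cut the protein-peptide binding signal by more than 50% relative to plate controls in a single-dose test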;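 further: His-tagged Mcl-1 with rhodamine Noxa BH3 peptide and terbium anti-His antibody; 0% = Mcl-1 plus Noxa peptide wells and 100% = peptide-only wells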
Target sequence (Q07820 whole entry, looked up): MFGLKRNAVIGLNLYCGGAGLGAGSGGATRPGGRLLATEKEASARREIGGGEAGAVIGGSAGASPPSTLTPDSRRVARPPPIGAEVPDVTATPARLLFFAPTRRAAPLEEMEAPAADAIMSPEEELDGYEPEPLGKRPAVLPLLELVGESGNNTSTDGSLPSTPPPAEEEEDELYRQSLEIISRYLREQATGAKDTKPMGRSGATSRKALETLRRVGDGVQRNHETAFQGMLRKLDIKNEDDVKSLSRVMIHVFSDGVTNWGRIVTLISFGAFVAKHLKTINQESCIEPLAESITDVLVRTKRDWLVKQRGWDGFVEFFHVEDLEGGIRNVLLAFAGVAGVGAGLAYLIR
Calpain2 inh: calpain II (pig) inhibition; purified calpain II, fluorogenic peptide substrate, 30 min; inhibition, % at 16 µM; actives 0.37% (n = 220,000);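 active means inhibition above about 50%, limit read from the data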
Mcl1 Bid PPI: Mcl-1/Bid interaction inhibition; TR-FRET Mcl-1/Bid-Dy647 peptide binding, 1536-well; actives 0.97% (n = 220,000); Q07820; inhibition, % at 21.7 µM;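 active means compounds that cut the binding signal by more than half at the single screening dose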;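 further: His-tagged Mcl-1 with europium anti-His antibody binding Bid BH3 peptide; 0% = Mcl-1 plus peptide wells and 100% = peptide-only wells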
Bim-Mcl-1: disrupts Bim peptide binding to human Mcl-1; inhibition, % at 10 µM; Bead-based flow cytometry, Bim peptide-Mcl-1 binding; Q07820; AID 1009; actives 0.1% (n = 190,000); in the data active means inhibition above about 40%;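 further: 0% = no compound tracer wells and 100% = peptide blocker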
An asterisk follows results filed as active; [ ] = remark or other dose.

For CCN(CC)S(=O)(=O)c1cccc(C(=O)N/N=C/c2ccc(O)c(O)c2O)c1 the results were 14-3-3 Bad inh -10, p47phox inh -20, Mcl1 Noxa PPI 95*, Calpain2 inh -18, Mcl1 Bid PPI -81 and Bim-Mcl-1 44*.
For CCCc1cc(=O)oc2c(C)c(OCC(=O)c3ccc(N4CCCC4)cc3)ccc12 the results were 14-3-3 Bad inh 67, p47phox inh 34*, Mcl1 Noxa PPI 32, Calpain2 inh -50, Mcl1 Bid PPI 49 and Bim-Mcl-1 -21.
For O=c1c2ccccc2nnn1COc1cccc(Cl)c1 the results were 14-3-3 Bad inh -4, p47phox inh 0, Mcl1 Noxa PPI 7, Calpain2 inh 17, Mcl1 Bid PPI -17 and Bim-Mcl-1 -1.
For Clc1ccccc1OCCN1CCC(Cc2ccccc2)CC1 the results were 14-3-3 Bad inh 38, p47phox inh -11, Mcl1 Noxa PPI 30, Calpain2 inh 27, Mcl1 Bid PPI 63* and Bim-Mcl-1 -3.
Screening O=C1Nc2ccc([N+](=O)[O-])cc2C1(O)N1CCCCCC1 (stereo unspecified) returned 14-3-3 Bad inh 24, p47phox inh -17, Mcl1 Noxa PPI 7, Calpain2 inh 29, Mcl1 Bid PPI -13 and Bim-Mcl-1 -1.
Screening CCCCn1c(SCC(=O)NC(=O)NCc2ccco2)nc2cc(S(N)(=O)=O)ccc21 returned 14-3-3 Bad inh 8, p47phox inh -6, Mcl1 Noxa PPI 63*, Calpain2 inh -146, Mcl1 Bid PPI -2 and Bim-Mcl-1 -2.
COc1cccc(CNC(=O)C2CCN(S(=O)(=O)N3CCCCC3)CC2)c1 was read as 14-3-3 Bad inh -1, p47phox inh 4, Mcl1 Noxa PPI 10, Calpain2 inh -9, Mcl1 Bid PPI 92* and Bim-Mcl-1 3.
For COc1cccc(NC(=S)/C(=C(\[O-])c2cc(C)n(-c3ccccc3F)c2C)[n+]2ccc(N(C)C)cc2)c1 the results were 14-3-3 Bad inh -7, p47phox inh -9, Mcl1 Noxa PPI 20, Calpain2 inh -83, Mcl1 Bid PPI -27 and Bim-Mcl-1 -1.
COc1cc(/C=N/NC(=O)C(Cc2c[nH]c3ccccc23)NC(=O)OCc2ccccc2)cc([N+](=O)[O-])c1O (stereo unspecified) was read as 14-3-3 Bad inh -9, p47phox inh -25, Mcl1 Noxa PPI 81*, Calpain2 inh -56, Mcl1 Bid PPI -64 and Bim-Mcl-1 -2.
`c1coc(-c2nnc3sc(Cc4cccs4)nn23)c1` gave 14-3-3 Bad inh -14, p47phox inh -16, Mcl1 Noxa PPI 39, Calpain2 inh -11, Mcl1 Bid PPI -25 and Bim-Mcl-1 -2.
`NC(=S)Nc1ccc(F)cc1F` gave 14-3-3 Bad inh -2, p47phox inh 2, Mcl1 Noxa PPI -12, Calpain2 inh 18 and Mcl1 Bid PPI 77*.
For CNCc1ccccc1OCc1ccccc1F the results were 14-3-3 Bad inh -8, p47phox inh -7, Mcl1 Noxa PPI 74*, Calpain2 inh -22, Mcl1 Bid PPI -3 and Bim-Mcl-1 3.
For N#C/C(=C\c1cn(-c2ccccc2)nc1-c1cc2ccccc2o1)c1nc2ccccc2[nH]1 the results were 14-3-3 Bad inh -3, p47phox inh -66, Mcl1 Noxa PPI 59*, Calpain2 inh -47, Mcl1 Bid PPI 18 and Bim-Mcl-1 0.
Screening O=C(NCC1CCCO1)c1ccc(CSCc2cccc(F)c2)o1 (stereo unspecified) returned 14-3-3 Bad inh -13, p47phox inh -6, Mcl1 Noxa PPI 7, Calpain2 inh -39, Mcl1 Bid PPI 89* and Bim-Mcl-1 -2.
`CC1=C(c2ccccc2)C(=S)NC(C)(C)C1` gave 14-3-3 Bad inh -1, p47phox inh -13, Mcl1 Noxa PPI 5, Calpain2 inh -14 and Mcl1 Bid PPI -146.
Cc1ccc2oc(C(Cl)(Cl)Cl)cc(=O)c2c1 was read as 14-3-3 Bad inh 26, p47phox inh -7, Mcl1 Noxa PPI 35, Calpain2 inh -5, Mcl1 Bid PPI 17 and Bim-Mcl-1 -4.
Cc1cc(-c2csc(NC(=O)c3ccc(=O)n(C)n3)n2)c(C)n1CC1CCCO1 (stereo unspecified) was read as 14-3-3 Bad inh 11, p47phox inh 7, Mcl1 Noxa PPI 54*, Calpain2 inh -47, Mcl1 Bid PPI -20 and Bim-Mcl-1 0.
For CCc1cc(N2CCOCC2)cc2c1[nH]c1ccccc12 the results were 14-3-3 Bad inh 5, p47phox inh 5, Mcl1 Noxa PPI 70*, Calpain2 inh -497, Mcl1 Bid PPI 10 and Bim-Mcl-1 0.
For COc1ccc(CNC(=O)Cn2nc(C(F)(F)F)c3c2CCC3)cc1 the results were 14-3-3 Bad inh -6, p47phox inh -11, Mcl1 Noxa PPI -24, Calpain2 inh 2, Mcl1 Bid PPI -13 and Bim-Mcl-1 0.

Screens as filed in PubChem.
